Measurements taken from the supplement of paper PMC10849652.
About 7,900 targets were measured; listed, in parts, are those with a hit and a random draw of the rest. About 0.6% of all pairs of compound and target were hits.

Key:
Assay in all cases: log2 fold change, soluble protein after heating vs DMSO (PISA); higher = thermal stabilisation; K562 cells, 10 uM, 30 min; active = over 0.2 and 3.5 SD of the protein, either way, in both replicates (recomputed)
[1] = compound: C1COCCN1CCN2C3=CC=CC=C3N=C2NC(=O)C4=CC(=CC=C4)[N+](=O)[O-] [IRAK-1-4 Inhibitor I]
Outline: (§1)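 K562 cells at 2×10^6 cells/mL were treated for 30 min with 10 μM compound, and aliquots were heated for 3 min over 48°C-58°C before pooling. Extraction used PBS with 0.5% NP-40 at 4°C, and soluble protein was the supernatant after 21,000xg for 90 min, measured by TMTpro 16plex LC-MS/MS with channel sums equalised. Thermal stability values, relative to control samples and from duplicates, are log2 fold changes.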

[2] = compound: C=CC(=O)N1CCC[C@@H](n2nc(-c3ccc(Oc4ccccc4)cc3)c3c(N)ncnc32)C1 [ibrutinib]
Outline: as §1

[3] = compound: CC(=O)c1cnc2ccc(-c3cc(Cl)c(O)c(Cl)c3)nc2c1N[C@H]1CC[C@H](CN(C)C)CC1
Outline: as §1

[4] = compound: CC(C)(C)Cn1c(N)nc2ccc(-c3[nH]c(C(C)(C)C)nc3-c3ccc(F)cc3)nc21 [ralimetinib]
Outline: as §1

[5] = compound: CC(C)(O)CC(=O)NCCn1ccc2ncnc(Nc3ccc(Oc4cccc(C(F)(F)F)c4)c(Cl)c3)c21
Outline: as §1

[6] = compound: CC(C)C1=C2N=C(C=C(N2N=C1)NCC3=CC=CC=C3)NCCCCCCN
Outline: as §1

[7] = compound: CC(C)C[C@@H](C=O)NC(=O)[C@H](CC(C)C)NC(=O)[C@H](CC(C)C)NC(=O)OCc1ccccc1
Outline: as §1

[8] = compound: CC(C)N(C[C@H]1O[C@@H](n2cnc3c(N)ncnc32)[C@H](O)[C@@H]1O)[C@H]1C[C@@H](CCc2nc3cc(C(C)(C)C)ccc3[nH]2)C1 [pinometostat]
Outline: as §1

[9] = compound: CC1=C(C(CC(=O)N1)C2=CC=C(C=C2)C(F)(F)F)C(=O)NC3=C(C=C4C(=C3)C=NN4)F
Outline: as §1

[10] = compound: CC1=C(C2=C(C=C1)C(=O)C3=CC=CC=C3N2CCCN)C
Outline: as §1

Measured: log2 fold change

NME2P1 (UniProt O60361)
inactive: [1] -0.019 | [2] -0.18 | [3] -0.033 | [4] 0.032 | [5] -0.024 | [6] -0.072 | [7] -0.135 | [8] 0.037 | [9] 0.149 | [10] 0.031

NEDD4L (UniProt Q96PU5)
Sequence of UniProt Q96PU5 (Q96PU5 whole entry, looked up): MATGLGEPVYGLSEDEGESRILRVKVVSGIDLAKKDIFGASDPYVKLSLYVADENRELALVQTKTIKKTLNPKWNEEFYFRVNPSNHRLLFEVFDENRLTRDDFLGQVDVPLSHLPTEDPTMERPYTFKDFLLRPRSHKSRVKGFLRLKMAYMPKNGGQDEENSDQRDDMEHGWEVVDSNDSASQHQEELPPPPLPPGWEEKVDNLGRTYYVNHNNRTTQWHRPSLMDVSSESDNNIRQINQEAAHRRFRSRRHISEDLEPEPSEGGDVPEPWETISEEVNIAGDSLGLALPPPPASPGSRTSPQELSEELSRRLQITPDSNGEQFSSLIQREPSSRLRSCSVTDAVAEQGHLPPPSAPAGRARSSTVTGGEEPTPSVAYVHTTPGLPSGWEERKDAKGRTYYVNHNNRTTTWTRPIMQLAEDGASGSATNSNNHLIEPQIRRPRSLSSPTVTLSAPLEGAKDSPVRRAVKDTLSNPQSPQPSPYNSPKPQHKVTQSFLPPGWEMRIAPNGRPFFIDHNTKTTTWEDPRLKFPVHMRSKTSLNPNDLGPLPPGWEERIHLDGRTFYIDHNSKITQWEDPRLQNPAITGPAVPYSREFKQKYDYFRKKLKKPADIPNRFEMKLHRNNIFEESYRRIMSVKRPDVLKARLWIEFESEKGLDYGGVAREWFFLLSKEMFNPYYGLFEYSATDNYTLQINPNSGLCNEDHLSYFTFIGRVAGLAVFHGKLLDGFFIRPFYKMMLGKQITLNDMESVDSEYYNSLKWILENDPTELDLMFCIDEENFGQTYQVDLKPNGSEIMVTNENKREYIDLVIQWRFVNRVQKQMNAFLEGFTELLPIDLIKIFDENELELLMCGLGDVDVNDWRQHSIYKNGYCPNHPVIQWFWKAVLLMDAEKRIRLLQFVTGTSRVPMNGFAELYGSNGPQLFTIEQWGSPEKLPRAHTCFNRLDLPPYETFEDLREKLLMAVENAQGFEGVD
inactive: [1] 0.026 | [2] -0.002 | [3] -0.014 | [5] -0.01 | [6] -0.107 | [7] -0.059 | [8] 0.027 | [9] -0.017 | [10] -0.084
active: [4] -0.293

NA, A0A096LPI6
inactive: [1] 0.065 | [2] 0.022 | [3] 0.046 | [4] -0.057 | [5] 0.008 | [6] 0.058 | [7] -0.016 | [8] -0.043 | [9] 0.018 | [10] 0.004

NEDD4 isoform 4 (UniProt P46934)
inactive: [1] 0.002 | [2] -0.038 | [3] 0.02 | [4] -0.014 | [5] -0.027 | [6] -0.124 | [7] 0.019 | [8] -0.03 | [9] -0.025 | [10] -0.065

MORC3 (UniProt Q14149)
Sequence of UniProt Q14149 (Q14149 whole entry, looked up): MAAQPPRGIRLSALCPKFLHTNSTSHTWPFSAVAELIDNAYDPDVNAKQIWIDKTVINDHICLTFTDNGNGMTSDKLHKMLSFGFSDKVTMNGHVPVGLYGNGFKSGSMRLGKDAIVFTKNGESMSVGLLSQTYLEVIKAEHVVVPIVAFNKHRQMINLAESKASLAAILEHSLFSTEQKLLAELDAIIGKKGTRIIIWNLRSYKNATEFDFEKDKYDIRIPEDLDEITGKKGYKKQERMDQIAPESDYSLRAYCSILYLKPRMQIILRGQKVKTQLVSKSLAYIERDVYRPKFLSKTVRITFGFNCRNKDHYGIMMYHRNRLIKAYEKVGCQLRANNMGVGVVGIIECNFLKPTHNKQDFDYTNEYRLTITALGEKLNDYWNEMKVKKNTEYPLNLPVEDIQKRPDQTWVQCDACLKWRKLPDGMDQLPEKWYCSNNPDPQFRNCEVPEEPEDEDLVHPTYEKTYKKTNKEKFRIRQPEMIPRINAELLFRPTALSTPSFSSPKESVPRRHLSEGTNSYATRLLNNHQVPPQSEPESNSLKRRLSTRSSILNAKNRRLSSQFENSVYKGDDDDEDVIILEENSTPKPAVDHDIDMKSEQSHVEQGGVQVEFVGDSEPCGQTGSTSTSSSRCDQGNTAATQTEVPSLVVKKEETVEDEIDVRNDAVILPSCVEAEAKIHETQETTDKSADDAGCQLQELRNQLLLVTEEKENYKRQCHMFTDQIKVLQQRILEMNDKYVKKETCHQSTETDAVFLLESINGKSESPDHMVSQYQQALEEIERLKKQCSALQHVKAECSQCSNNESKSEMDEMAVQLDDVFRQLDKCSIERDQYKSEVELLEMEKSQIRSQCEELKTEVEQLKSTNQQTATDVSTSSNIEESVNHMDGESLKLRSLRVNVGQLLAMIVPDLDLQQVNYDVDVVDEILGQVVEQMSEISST
inactive: [1] 0.021 | [2] -0.047 | [3] 0.023 | [4] -0.024 | [5] -0.122 | [6] -0.051 | [7] 0.002 | [8] -0.026 | [9] -0.039
active: [10] 0.595

NECTIN2 (UniProt Q92692)
inactive: [1] 0.025 | [2] 0.02 | [3] -0.023 | [4] -0.035 | [5] -0.03 | [6] 0.182 | [7] 0.024 | [8] 0.009 | [9] -0.015 | [10] 0

OXA1L (UniProt Q15070)
inactive: [1] 0.05 | [2] 0.011 | [3] 0.03 | [4] -0.037 | [5] 0.006 | [6] -0.209 | [7] -0.004 | [8] 0 | [9] 0.016 | [10] -0.018

MRPS16 (UniProt Q9Y3D3)
inactive: [1] -0.082 | [2] 0.02 | [3] -0.047 | [4] -0.008 | [5] -0.034 | [6] -0.19 | [7] 0.015 | [8] 0.021 | [9] 0 | [10] -0.126

NECTIN2 isoform 2 (UniProt Q92692)
inactive: [1] -0.018 | [2] 0.047 | [3] 0.03 | [4] 0.081 | [5] 0.1 | [6] 0.059 | [7] 0.008 | [8] -0.008 | [9] 0

NMD3 (UniProt Q96D46)
Sequence of UniProt Q96D46 (Q96D46 whole entry, looked up): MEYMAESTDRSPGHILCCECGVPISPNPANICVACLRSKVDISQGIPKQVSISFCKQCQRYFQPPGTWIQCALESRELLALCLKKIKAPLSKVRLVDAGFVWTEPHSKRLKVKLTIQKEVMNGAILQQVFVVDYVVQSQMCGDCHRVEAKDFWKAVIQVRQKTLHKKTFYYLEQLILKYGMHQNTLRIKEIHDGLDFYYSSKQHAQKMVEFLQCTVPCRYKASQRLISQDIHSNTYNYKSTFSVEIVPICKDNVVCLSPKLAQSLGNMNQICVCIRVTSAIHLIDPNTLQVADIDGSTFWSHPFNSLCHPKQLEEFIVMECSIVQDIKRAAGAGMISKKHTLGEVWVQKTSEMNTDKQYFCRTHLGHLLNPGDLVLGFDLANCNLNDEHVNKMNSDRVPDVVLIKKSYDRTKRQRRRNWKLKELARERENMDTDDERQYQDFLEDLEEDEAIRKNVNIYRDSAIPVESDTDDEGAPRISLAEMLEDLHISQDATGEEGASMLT
active: [10] -0.392
inactive: [1] 0.001 | [2] -0.046 | [3] 0.017 | [4] -0.049 | [5] -0.104 | [6] -0.069 | [7] -0.141 | [8] -0.026 | [9] -0.064

NDUFA9 (UniProt Q16795)
inactive: [1] 0.003 | [2] -0.036 | [3] -0.037 | [4] -0.011 | [5] -0.211 | [6] -0.101 | [7] 0 | [8] -0.006 | [9] -0.01 | [10] 0.086

OTUD6B (UniProt Q8N6M0)
inactive: [1] -0.046 | [2] -0.017 | [3] -0.02 | [4] 0.036 | [5] -0.049 | [7] 0.029 | [8] 0.053 | [9] 0.078 | [10] -0.015
active: [6] -0.269

MSL1 (UniProt Q68DK7)
inactive: [1] 0.007 | [2] 0.01 | [3] -0.039 | [4] 0.184 | [5] -0.086 | [6] 0.071 | [7] -0.005 | [8] -0.1 | [9] -0.022

NRGN (UniProt Q92686)
Sequence of UniProt Q92686 (Q92686 whole entry, looked up): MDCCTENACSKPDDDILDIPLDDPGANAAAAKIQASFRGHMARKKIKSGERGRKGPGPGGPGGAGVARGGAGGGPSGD
inactive: [1] 0.151 | [2] 0.079 | [3] 0.034 | [4] 0.007 | [5] 0.053 | [6] 0.058 | [7] -0.199 | [8] 0.21 | [9] 0.108

NDUFAF6 (UniProt Q330K2)
inactive: [1] 0.129 | [2] -0.044 | [3] -0.107 | [4] 0.039 | [5] -0.214 | [6] -0.235 | [7] 0.083 | [8] -0.132 | [9] 0.091 | [10] -0.109

NEU1 (UniProt Q99519)
active: [6] -0.379
inactive: [1] -0.136 | [2] -0.069 | [3] -0.175 | [4] 0.05 | [5] 0.018 | [7] 0.166 | [8] -0.021 | [9] 0.049 | [10] -0.131

MYO19 (UniProt Q96H55)
inactive: [1] 0.014 | [2] -0.11 | [3] 0.168 | [4] 0.115 | [5] 0.079 | [6] -0.06 | [7] 0.176 | [8] 0.014 | [9] -0.198

MNAT1 (UniProt P51948)
inactive: [1] 0.025 | [2] 0.03 | [4] -0.044 | [5] 0.024 | [6] 0.062 | [7] -0.028 | [8] 0.022 | [9] -0.016 | [10] -0.027
active: [3] -0.221

NMRAL1 (UniProt Q9HBL8)
inactive: [1] 0.058 | [3] 0.467 | [4] -0.016 | [5] -0.121 | [6] 0 | [7] -0.007 | [8] 0 | [9] -0.257 | [10] 0.281
active: [2] 0.874

NMU (UniProt P48645)
Sequence of UniProt P48645 (P48645 whole entry, looked up): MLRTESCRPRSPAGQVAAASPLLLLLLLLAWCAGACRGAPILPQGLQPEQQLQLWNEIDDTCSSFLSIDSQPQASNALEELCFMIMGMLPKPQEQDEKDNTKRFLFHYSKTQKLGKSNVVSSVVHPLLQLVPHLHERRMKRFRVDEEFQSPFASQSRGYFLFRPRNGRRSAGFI
inactive: [1] -0.052 | [2] 0.027 | [3] 0.034 | [4] 0.063 | [5] 0.011 | [6] 0.123 | [7] 0.313 | [8] -0.106 | [9] 0.03 | [10] -0.174

MRPL50 (UniProt Q8N5N7)
inactive: [1] -0.036 | [2] 0.052 | [3] 0.036 | [4] 0.315 | [5] -0.001 | [6] -0.014 | [7] -0.203 | [8] -0.01 | [9] 0.04 | [10] 0.16

MRPS35 (UniProt P82673)
inactive: [1] -0.035 | [2] 0.004 | [3] -0.082 | [4] -0.035 | [5] -0.047 | [6] -0.024 | [7] 0.083 | [8] 0.078 | [9] 0.006 | [10] -0.186

OXSM (UniProt Q9NWU1)
Sequence of UniProt Q9NWU1 (Q9NWU1 whole entry, looked up): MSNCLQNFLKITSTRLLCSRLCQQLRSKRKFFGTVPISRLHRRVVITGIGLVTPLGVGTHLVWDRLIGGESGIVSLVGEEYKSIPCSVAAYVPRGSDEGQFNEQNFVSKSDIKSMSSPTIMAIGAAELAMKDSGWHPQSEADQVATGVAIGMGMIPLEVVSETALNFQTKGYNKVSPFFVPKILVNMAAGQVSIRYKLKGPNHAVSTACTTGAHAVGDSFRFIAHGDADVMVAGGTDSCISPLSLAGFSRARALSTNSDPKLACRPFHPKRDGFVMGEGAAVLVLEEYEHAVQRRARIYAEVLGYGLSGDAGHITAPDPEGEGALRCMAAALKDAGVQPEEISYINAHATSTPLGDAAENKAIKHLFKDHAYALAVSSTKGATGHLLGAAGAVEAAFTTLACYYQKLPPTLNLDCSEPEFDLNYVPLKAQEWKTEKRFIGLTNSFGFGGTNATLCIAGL
inactive: [1] 0.032 | [2] 0.064 | [3] 0.017 | [4] 0.008 | [5] 0.031 | [6] 0.041 | [7] -0.025 | [8] -0.067 | [9] -0.023 | [10] -0.011

NDUFA4 (UniProt O00483)
inactive: [1] 0 | [2] -0.019 | [3] -0.024 | [4] -0.098 | [5] -0.029 | [6] -0.018 | [7] -0.009 | [8] -0.013 | [9] 0.032 | [10] 0.126

OTULIN (UniProt Q96BN8)
Sequence of UniProt Q96BN8 (Q96BN8 whole entry, looked up): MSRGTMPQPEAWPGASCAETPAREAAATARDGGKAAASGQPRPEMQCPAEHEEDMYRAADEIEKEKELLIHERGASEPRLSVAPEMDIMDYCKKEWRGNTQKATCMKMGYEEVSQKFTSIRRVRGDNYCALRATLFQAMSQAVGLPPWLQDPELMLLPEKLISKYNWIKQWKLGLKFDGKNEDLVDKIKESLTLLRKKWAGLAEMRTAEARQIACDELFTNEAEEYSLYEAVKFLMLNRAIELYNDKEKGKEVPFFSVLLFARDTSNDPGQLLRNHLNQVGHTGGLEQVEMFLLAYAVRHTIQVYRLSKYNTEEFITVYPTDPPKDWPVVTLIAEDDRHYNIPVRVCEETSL
active: [6] -0.362
inactive: [1] 0.021 | [2] -0.025 | [3] -0.003 | [4] -0.01 | [5] -0.059 | [7] 0.024 | [8] 0.034 | [9] -0.02 | [10] 0.008

NISCH (UniProt Q9Y2I1)
Sequence of UniProt Q9Y2I1 (Q9Y2I1 whole entry, looked up): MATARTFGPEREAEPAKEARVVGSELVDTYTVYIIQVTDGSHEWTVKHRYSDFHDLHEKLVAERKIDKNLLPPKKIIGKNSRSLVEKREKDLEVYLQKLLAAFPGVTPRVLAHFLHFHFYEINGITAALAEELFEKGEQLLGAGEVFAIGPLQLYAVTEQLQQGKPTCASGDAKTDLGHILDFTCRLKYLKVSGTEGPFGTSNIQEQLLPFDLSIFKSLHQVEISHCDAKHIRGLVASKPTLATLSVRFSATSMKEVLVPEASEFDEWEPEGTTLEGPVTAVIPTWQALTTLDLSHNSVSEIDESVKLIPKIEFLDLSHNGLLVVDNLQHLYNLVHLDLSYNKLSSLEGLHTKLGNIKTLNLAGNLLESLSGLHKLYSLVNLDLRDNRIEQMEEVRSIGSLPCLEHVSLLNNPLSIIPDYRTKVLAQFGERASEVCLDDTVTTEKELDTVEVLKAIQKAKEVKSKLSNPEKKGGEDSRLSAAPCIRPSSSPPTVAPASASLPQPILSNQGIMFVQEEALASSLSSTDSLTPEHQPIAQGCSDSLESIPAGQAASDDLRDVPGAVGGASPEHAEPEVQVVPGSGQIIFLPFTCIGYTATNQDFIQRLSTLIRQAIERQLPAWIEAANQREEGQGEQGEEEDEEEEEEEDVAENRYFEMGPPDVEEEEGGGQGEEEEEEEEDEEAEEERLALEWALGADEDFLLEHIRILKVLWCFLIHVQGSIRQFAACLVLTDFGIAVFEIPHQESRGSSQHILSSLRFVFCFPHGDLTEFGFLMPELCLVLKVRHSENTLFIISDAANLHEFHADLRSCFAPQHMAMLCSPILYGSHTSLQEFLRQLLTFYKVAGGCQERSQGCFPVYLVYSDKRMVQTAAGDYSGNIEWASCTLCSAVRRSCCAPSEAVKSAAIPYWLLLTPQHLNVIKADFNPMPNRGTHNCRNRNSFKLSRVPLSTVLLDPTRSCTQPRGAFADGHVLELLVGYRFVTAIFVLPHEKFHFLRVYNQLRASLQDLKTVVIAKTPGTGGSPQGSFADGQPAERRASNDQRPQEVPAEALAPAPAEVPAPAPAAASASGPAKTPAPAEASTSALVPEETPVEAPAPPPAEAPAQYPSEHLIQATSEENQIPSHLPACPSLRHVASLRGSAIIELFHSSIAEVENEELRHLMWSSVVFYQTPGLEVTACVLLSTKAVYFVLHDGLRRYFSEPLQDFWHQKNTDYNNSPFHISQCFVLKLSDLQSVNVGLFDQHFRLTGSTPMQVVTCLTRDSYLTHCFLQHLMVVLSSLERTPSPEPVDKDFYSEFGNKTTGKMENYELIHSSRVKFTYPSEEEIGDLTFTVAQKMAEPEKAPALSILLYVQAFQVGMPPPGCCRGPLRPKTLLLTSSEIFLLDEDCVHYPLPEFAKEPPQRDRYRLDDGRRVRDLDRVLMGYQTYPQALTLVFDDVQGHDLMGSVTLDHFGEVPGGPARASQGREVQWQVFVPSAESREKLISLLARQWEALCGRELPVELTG
inactive: [1] 0.053 | [2] 0 | [3] -0.037 | [4] 0.02 | [5] 0.007 | [6] -0.429 | [7] 0.028 | [8] 0.047 | [9] 0.018 | [10] 0.004

MSH6 (UniProt P52701)
inactive: [1] -0.18 | [2] -0.088 | [3] -0.121 | [4] -0.024 | [5] -0.299 | [6] -0.544 | [7] 0.039 | [8] -0.005 | [9] 0.053
active: [10] 0.884

MXRA7 (UniProt P84157)
inactive: [1] 0.098 | [2] 0.048 | [3] -0.064 | [4] -0.012 | [5] 0.116 | [6] 0.075 | [7] -0.083 | [8] -0.049 | [9] -0.011 | [10] -0.045
